About 2,000 (36%) of roughly 5,500 compounds were called active. Another 18% or so got no clear call; they are omitted. No stated cut-off is given here; in the data, active means normalized growth mostly below about 0.91 (no sharp cut-off); inconclusive means no clear call, values can overlap the other calls; inactive means mostly above about 0.92. Some of the results follow.
Assay: chemical genetic growth profiling, strain panel (AID 1159580);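 further: tested at 20 µM; growth read once vehicle control cultures reached saturation at 30 °C; 1 = growth at the plate median or of vehicle wells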
Conditions: growth OD

Measured: normalized growth

CC(=O)Nc1cccc(O)c1
inactive: S. cerevisiae deletion strains, locus YJL187C, strain SWE1, stronger effect = lower value 1.02 | S. cerevisiae deletion strains, locus YJR043C, strain POL32, stronger effect = lower value 0.999 | S. cerevisiae deletion strains, locus YJR075W, strain HOC1, stronger effect = lower value 1.01 | S. cerevisiae deletion strains, locus YKL009W, strain mrt4, stronger effect = lower value 0.973 | S. cerevisiae deletion strains, locus YKL068W, stronger effect = lower value 0.989 | S. cerevisiae deletion strains, locus YKL085W, strain MDH1 (second series), stronger effect = lower value 1.01 | S. cerevisiae deletion strains, locus YKL085W, strain MDH1, stronger effect = lower value 1.01 | S. cerevisiae deletion strains, locus YKL160W, strain elf1, stronger effect = lower value 1.05 | S. cerevisiae deletion strains, locus YKL190W, strain CNB1, stronger effect = lower value 1 | S. cerevisiae deletion strains, locus YKR001C, strain vps1, stronger effect = lower value 0.991 | S. cerevisiae deletion strains, locus YKR026C, strain gcn3, stronger effect = lower value 1.01 | S. cerevisiae deletion strains, locus YKR091W, strain srl3, stronger effect = lower value 1.01 | S. cerevisiae deletion strains, locus YLL001W, strain dnm1, stronger effect = lower value 0.995 | S. cerevisiae deletion strains, locus YLL026W, stronger effect = lower value 1.03 | S. cerevisiae deletion strains, locus YLL041C, strain sdh2, stronger effect = lower value 1.03 | S. cerevisiae deletion strains, locus YLR027C, strain aat2, stronger effect = lower value 1.01 | S. cerevisiae deletion strains, locus YLR039C, strain RIC1, stronger effect = lower value 1 | S. cerevisiae deletion strains, locus YLR058C, strain SHM2, stronger effect = lower value 1.01 | S. cerevisiae deletion strains, locus YLR102C, strain apc9, stronger effect = lower value 1.01 | S. cerevisiae deletion strains, locus YLR221C, strain rsa3, stronger effect = lower value 0.972 | S. cerevisiae deletion strains, locus YLR258W, strain gsy2, stronger effect = lower value 1.04 | S. cerevisiae deletion strains, locus YLR262C, strain YPT6 (second series), stronger effect = lower value 1.01 | S. cerevisiae deletion strains, locus YLR262C, strain YPT6, stronger effect = lower value 1.02 | S. cerevisiae deletion strains, locus YLR268W, strain sec22, stronger effect = lower value 0.986 | S. cerevisiae deletion strains, locus YLR320W, strain mms22, stronger effect = lower value 0.957 | S. cerevisiae deletion strains, locus YLR330W, strain CHS5, stronger effect = lower value 1.01 | S. cerevisiae deletion strains, locus YLR342W, strain FKS1 (second series), stronger effect = lower value 1 | S. cerevisiae deletion strains, locus YLR342W, strain FKS1, stronger effect = lower value 1.04 | S. cerevisiae deletion strains, locus YLR357W, strain rsc2, stronger effect = lower value 1.04 | S. cerevisiae deletion strains, locus YLR370C, strain arc18, stronger effect = lower value 1.03 | S. cerevisiae deletion strains, locus YLR371W, strain rom2, stronger effect = lower value 0.999 | S. cerevisiae deletion strains, locus YLR384C, strain iki3, stronger effect = lower value 1.02 | S. cerevisiae deletion strains, locus YLR418C, strain cdc73, stronger effect = lower value 0.996 | S. cerevisiae deletion strains, locus YML016C, strain PPZ1, stronger effect = lower value 1.01 | S. cerevisiae deletion strains, locus YML032C, strain rad52, stronger effect = lower value 0.995 | S. cerevisiae deletion strains, locus YML120C, strain ndi1, stronger effect = lower value 0.972 | S. cerevisiae deletion strains, locus YML124C, strain tub3, stronger effect = lower value 0.986 | S. cerevisiae deletion strains, locus YMR058W, strain fet3, stronger effect = lower value 1.02 | S. cerevisiae deletion strains, locus YMR078C, strain ctf18, stronger effect = lower value 0.989 | S. cerevisiae deletion strains, locus YMR125W, strain sto1, stronger effect = lower value 1.03 | S. cerevisiae deletion strains, locus YMR129W, stronger effect = lower value 0.998 | S. cerevisiae deletion strains, locus YMR205C, strain PFK2, stronger effect = lower value 0.991 | S. cerevisiae deletion strains, locus YMR223W, strain ubp8, stronger effect = lower value 1 | S. cerevisiae deletion strains, locus YMR231W, strain pep5, stronger effect = lower value 1 | S. cerevisiae deletion strains, locus YMR263W, strain SAP30, stronger effect = lower value 1.01 | S. cerevisiae deletion strains, locus YMR307W, strain GAS1, stronger effect = lower value 1 | S. cerevisiae deletion strains, locus YNL067W, strain RPL9B, stronger effect = lower value 1.01 | S. cerevisiae deletion strains, locus YNL071W, strain lat1, stronger effect = lower value 1.01 | S. cerevisiae deletion strains, locus YNL153C, strain GIM3, stronger effect = lower value 1.02 | S. cerevisiae deletion strains, locus YNL209W, strain ssb2, stronger effect = lower value 1.02 | S. cerevisiae deletion strains, locus YNL233W, strain BNI4, stronger effect = lower value 1.02 | S. cerevisiae deletion strains, locus YNL248C, strain rpa49, stronger effect = lower value 1.07 | S. cerevisiae deletion strains, locus YNL250W, strain rad50, stronger effect = lower value 0.995 | S. cerevisiae deletion strains, locus YNL271C, strain bni1, stronger effect = lower value 0.993 | S. cerevisiae deletion strains, locus YNL298W, strain CLA4, stronger effect = lower value 0.978 | S. cerevisiae deletion strains, locus YNL307C, strain MCK1, stronger effect = lower value 1.01 | S. cerevisiae deletion strains, locus YNL322C, strain KRE1 (second series), stronger effect = lower value 1.05 | S. cerevisiae deletion strains, locus YNL322C, strain KRE1, stronger effect = lower value 1 | S. cerevisiae deletion strains, locus YNR049C, strain mso1, stronger effect = lower value 1.01 | S. cerevisiae deletion strains, locus YNR052C, strain pop2, stronger effect = lower value 1 | S. cerevisiae deletion strains, locus YOL006C, strain TOP1, stronger effect = lower value 1.03 | S. cerevisiae deletion strains, locus YOL012C, strain htz1 0.695 | S. cerevisiae deletion strains, locus YOL147C, strain pex11, stronger effect = lower value 0.99 | S. cerevisiae deletion strains, locus YOR001W, strain rrp6, stronger effect = lower value 0.952 | S. cerevisiae deletion strains, locus YOR061W, strain CKA2, stronger effect = lower value 1 | S. cerevisiae deletion strains, locus YOR069W, strain VPS5, stronger effect = lower value 1 | S. cerevisiae deletion strains, locus YOR070C, strain gyp1, stronger effect = lower value 1.02 | S. cerevisiae deletion strains, locus YOR080W, strain dia2, stronger effect = lower value 1.02 | S. cerevisiae deletion strains, locus YOR083W, strain WHI5, stronger effect = lower value 0.997 | S. cerevisiae deletion strains, locus YOR106W, strain vam3, stronger effect = lower value 1.05 | S. cerevisiae deletion strains, locus YOR136W, strain idh2, stronger effect = lower value 0.995 | S. cerevisiae deletion strains, locus YOR144C, strain elg1, stronger effect = lower value 0.993 | S. cerevisiae deletion strains, locus YOR184W, strain ser1, stronger effect = lower value 1 | S. cerevisiae deletion strains, locus YOR265W, strain rbl2, stronger effect = lower value 1.01 | S. cerevisiae deletion strains, locus YOR270C, strain vph1, stronger effect = lower value 1.05 | S. cerevisiae deletion strains, locus YOR290C, strain snf2, stronger effect = lower value 1.05 | S. cerevisiae deletion strains, locus YOR316C, strain cot1, stronger effect = lower value 0.991 | S. cerevisiae deletion strains, locus YPL051W, strain arl3, stronger effect = lower value 1.04 | S. cerevisiae deletion strains, locus YPL055C, strain LGE1, stronger effect = lower value 1.01 | S. cerevisiae deletion strains, locus YPL078C, strain atp4, stronger effect = lower value 1.04 | S. cerevisiae deletion strains, locus YPL106C, strain sse1, stronger effect = lower value 1.01 | S. cerevisiae deletion strains, locus YPL240C, strain hsp82, stronger effect = lower value 1.01 | S. cerevisiae deletion strains, locus YPR119W, strain clb2, stronger effect = lower value 1 | S. cerevisiae deletion strains, locus YPR141C, strain kar3, stronger effect = lower value 0.98 | S. cerevisiae deletion strains, locus YPR163C, strain tif3, stronger effect = lower value 0.988 | S. cerevisiae deletion strains, locus YPR167C, strain met16, stronger effect = lower value 0.997 | S. cerevisiae deletion strains, strain wtn01, stronger effect = lower value 0.995 | S. cerevisiae strains, strain wild type, stronger effect = lower value 1.01

Source: PubChem BioAssay AID1159580 (chemical genetic matrix, 2015)
